Key:
Assay in all cases: PBM binding z-score (relative to random genomic background probes); higher = stronger binding; sequences stand for … in GC…GCGATTGACAGCGTAGAATGAAGG
[1] = tested on: RARb homodimer (NR concentration 270 nM)
Procedure, shortened: (§1)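 Each nuclear receptor dimer, without ligand, was incubated for 1 h on custom Agilent 4×180K protein-binding microarrays. Binding was detected with antibodies against each partner (one per run), and scanned fluorescence was regression-normalized. The binding z-scores are referenced to random human genomic background probes.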

[2] = tested on: RARg:RXRa (NR concentration 270 nM, RXRa partner concentration 90 nM)
Procedure, shortened: as §1

[3] = tested on: RARg homodimer (NR concentration 270 nM)
Procedure, shortened: as §1

[4] = tested on: RXRa DBDmut IVT, anti-RXR (DBD mutation: RXRa K156A/R161A, NR concentration 90 nM)
Procedure, shortened: as §1

[5] = tested on: RXRa homodimer (NR concentration 180 nM)
Procedure, shortened: as §1

[6] = tested on: THRa:RXRa (NR concentration 90 nM, RXRa partner concentration 90 nM)
Procedure, shortened: as §1

[7] = tested on: THRa homodimer (NR concentration 90 nM)
Procedure, shortened: as §1

[8] = tested on: VDR:RXRa (NR concentration 270 nM, RXRa partner concentration 90 nM)
Procedure, shortened: as §1

[9] = tested on: VDR homodimer (NR concentration 270 nM)
Procedure, shortened: as §1

Row | Sequence | PBM binding z-score [1] | PBM binding z-score [2] | PBM binding z-score [3] | PBM binding z-score [4] | PBM binding z-score [5] | PBM binding z-score [6] | PBM binding z-score [7] | PBM binding z-score [8] | PBM binding z-score [9]
1 | CCTGCTAGGTCAATGGTGAGCTAAAGCAGCTCGC | 1.97 | 3.3 | 4.12 | 1.62 | 1.56 | 1.77 | 0.113 | 0.217 | -0.465
2 | CCTTACGGGTGACTGACAGGTTATAGCATTTGGA | 0.601 | 1.07 | 0.559 | 0.115 | 0.941 | 0.72 | -0.154 | 0.132 | -0.209
3 | CGTCCACGGTCAAAGGTCAGTGAAGAGATGACGG | 4.48 | 6.76 | 6.04 | 0.983 | 7.05 | 3.11 | 0.0529 | 3.76 | 0.561
4 | ATTCAAAGTTCACTAGGTAACGTAAGATTCAGCT | 3.66 | 4.48 | 5.35 | 4.38 | 3.58 | 2.03 | 0.474 | 3.43 | 4.11
5 | GCAGACAGGTGAAACGCAGGAAACTCAGGGTGGC | 0.0136 | 0.246 | 0.0798 | -0.424 | 0.715 | 0.142 | -0.634 | -0.533 | -0.569
6 | GCTAGTTGGTCAGTAAAGGGTCACACACCGGTCG | 4.43 | 4.33 | 3.73 | 0.428 | 3.78 | 2.77 | 0.995 | 3.09 | 1.74
7 | CCTACTAGGCCAAGGTCATTGATCAGTCAAAGCA | 3.74 | 3.86 | 3.68 | 2.31 | 3.64 | 3.52 | 3.01 | 3.48 | 3.34
8 | TCAAATAGGTAATACAGGTGAAAGTCGGCATCTA | 0.557 | 0.633 | 0.49 | 1.74 | 1.14 | 0.877 | -0.0126 | 1.28 | 0.0898
9 | CGAACGAGGACATGAGTTGATAGCAAATGCCGAT | 0.159 | 0.527 | 1.16 | 1.52 | 0.107 | 2.23 | 1.28 | 0.112 | 0.998
10 | TCGAGTTGGTTACCAATGGGGCATTCAGCTTTCT | -0.231 | -0.62 | -0.85 | 0.662 | -0.558 | -0.69 | -1.23 | -0.461 | -0.117
11 | ATCGAAAGGTCGTGAGGTGAGTCTACAGAAAGGC | 3.17 | 4.64 | 3.92 | 1.06 | 5.19 | 3.48 | 1.43 | 3.66 | 1.09
12 | ACTATTAGTTGACTTAGCGCAACCGATACGACGC | -0.331 | 0.0723 | 0.494 | 0.553 | 0.244 | -0.258 | -0.16 | 0.0494 | 0.12
13 | GCTTGTAGATCAAGGTTAAGAGAGACTAAGCTAA | 0.148 | 0.263 | 0.22 | -0.00641 | 0.438 | 1.2 | -0.0888 | -0.00778 | -0.335
14 | ATAACGAGGGCACGCTGAGTTGATAGCAGAGTAG | 1.27 | 1.72 | 2.4 | 1.64 | 1.46 | 2.07 | 0.209 | 2.27 | 2.05
15 | CGAACTAGGTCAGAACAAGACAGTGAAGGATGAT | 1.79 | 2.37 | 3.15 | 0.577 | 1.31 | 1.32 | 0.101 | 0.215 | 0.237
16 | TAGCTTAGGTCATGGGCCAGTATACCACGCGAAC | 3.13 | 4.31 | 4.67 | 0.975 | 3.74 | 3.68 | 2.42 | 2.15 | 0.172
17 | TCTATTAGTTTATTAGGGCAACCGAAACAGCGGA | 1.56 | 1.15 | 1.09 | 1.92 | 0.82 | 1.54 | 1.62 | 1.03 | 1.29
18 | CGAACTAGGTCCTCCAGGACAGTGAATACATTGA | -0.151 | 0.0122 | 0.149 | 0.211 | 0.00298 | 1.41 | 0.816 | -0.247 | -0.221
19 | ACTAGCAGGCCAAGTTTGGGTCACTCAGACAAAG | 2.13 | 2.11 | 1.41 | 0.0571 | 0.7 | 2.33 | 0.94 | 0.43 | 0.117
20 | CCGACTGGGGCTGAAAGGTTACCATACCATCCGG | 1.92 | 1.33 | 0.724 | -0.859 | 1.75 | 0.974 | -0.189 | 0.343 | -0.252
21 | TAGCCTAGGTCATTCAGGTGCCAGTATAGAAAGC | 2.67 | 4.44 | 3.98 | 1.73 | 2.97 | 3.13 | 1.06 | 3.1 | 1.66
22 | TAGCCTAGGTCAGTCAGGGGCCAGTATAGAAAGC | 2.81 | 4.53 | 3.75 | -0.63 | 1.18 | 1.86 | 0.122 | 0.785 | 0.0513
23 | ATATGTAGGTTAGCTGGGGTCATTGAGACTAGGC | 3.66 | 4.03 | 2.91 | 1.82 | 5.63 | 4.83 | 3.21 | 5.95 | 5.12
24 | CCTAGTTGGTCACGGTCACACACGCTATAGGTAC | 2.79 | 1.84 | 2.25 | 1.13 | 0.982 | 1.05 | 1.4 | 1.12 | 0.987
25 | ACTAGCATGCCAAGGGTCACTCAAGATTAGTCCG | 3.83 | 3.77 | 3.69 | 0.719 | 3.91 | 2.75 | 0.299 | 2.93 | 1.64
26 | CCTCGGACGACAACAGGAGGTCAGAGCTGCCAGA | 2.97 | 1.95 | 1.99 | -0.432 | 1.84 | 1.92 | 0.602 | 1.52 | 0.934

Row | Sequence | PBM binding z-score [1] | PBM binding z-score [2] | PBM binding z-score [3] | PBM binding z-score [4] | PBM binding z-score [5] | PBM binding z-score [6] | PBM binding z-score [7] | PBM binding z-score [8] | PBM binding z-score [9]
27 | ATCTCTAGTTAAAGTTCAGTGAAAGATCGATAGA | 2.53 | 1.88 | 2.04 | 1.84 | 1.22 | 0.988 | 0.202 | 1.64 | 2.47
28 | ACTCGGAGGACTAAGGTCAGAGCTACGCCAGTGA | 3.15 | 2.89 | 2.54 | 0.168 | 2.34 | 3.35 | 2.6 | 1.65 | 0.805
29 | CGAACTAGGTTATTGACAGGACAGTGAATAGTAA | 0.991 | 1.04 | 0.618 | 0.59 | 0.57 | 1.27 | -0.0792 | 0.204 | 0.278
30 | CGTCCAAGGTCAGCAGGTCAGTGTAAGCGACGTG | 5.08 | 6.34 | 6.61 | 2.55 | 4.93 | 4.01 | 2.46 | 4.14 | 2.01
31 | GCGACTGGGGCAAAGCACGTTACCATAAGGTTGG | 0.0132 | 0.0263 | 0.422 | -0.0988 | 0.0282 | -0.139 | -0.582 | -0.469 | -0.524
32 | GCGACTGGGGCAAAGCAGGTTACCGTAAGGTTGG | 1.14 | 0.477 | 0.183 | -0.47 | 0.234 | 3.15 | -0.142 | -0.0193 | -0.434
33 | ACTAGCAGGCCCAGTTTGGGTCACTCAAACAAAG | 1.42 | 0.324 | 0.28 | -0.882 | 0.398 | 1.72 | 0.659 | -0.198 | -0.243
34 | GCATATTGGTAATACAAGGTGAAAGTCCGATTGT | 0.603 | 0.0948 | 0.327 | 0.349 | 0.367 | 2.39 | 1 | -0.16 | -0.108
35 | TTACCAGGGTGAAGGTCGTTGATCCCTCTGTAGA | 1.74 | 1.16 | 0.774 | -0.374 | 2.14 | 1.84 | 0.461 | 1.65 | 0.856
36 | CGAACTAGGTCAGAACAGGACAGTGATGGATGAT | 2.11 | 2.39 | 2.83 | 0.564 | 1.13 | 3.48 | 0.141 | 0.651 | 0.283
37 | CCTATTAGTTGATCATAAGGGCAACCGAAGCTCG | 1.43 | 0.898 | 0.868 | 0.845 | 0.308 | 1.69 | 1.05 | 0.485 | 1.1
38 | ATCTCTAGGTAAGACTCAGATCAGTGAAGAACGC | -0.0502 | 0.253 | 0.295 | 0.0225 | 0.0293 | 0.242 | 0.333 | 0.238 | 0.414
39 | CATACAGGGTCAGCAAGGCCAGAGTAGGGACGGC | 3.4 | 4.63 | 5.18 | 1.92 | 4.64 | 3.29 | 1.03 | 5.7 | 2.08
40 | TCGAGTAGGTTACCAATGGGGCAGTCAGCTTTCT | 0.628 | 1.29 | 0.257 | 0.0356 | 0.404 | -0.0981 | -1.12 | -0.0931 | -1.05
41 | ATCGAAACGTCGAAGGTGAGTATACCCACCCGAA | -0.0717 | 0.382 | 0.461 | -1.07 | 0.361 | 0.0237 | -0.567 | -0.229 | -0.497
42 | AGTCACAGTTCATCTAGGTAACGTAAGATATGCT | 1.67 | 2.47 | 2.66 | 3.33 | 2.05 | 2.13 | 0.362 | 3.05 | 3.1
43 | CAAACTAGGTCACAGAGGTCACAGTCCGTGCGTA | 5.65 | 7.17 | 7.58 | 2.76 | 7.39 | 4.67 | 3.58 | 7.66 | 6.14
44 | ATCTCTAGGCAAAGTTCAGTGAAAGATCGATAGA | 2.14 | 1.79 | 2.42 | 1.24 | 1.06 | 0.452 | -0.26 | 1.06 | 1.48
45 | AGAATGAGGTTACCAAAGATTAGGGAAACGCTTG | 0.628 | 1.99 | 1.59 | 0.929 | 2.53 | 2.69 | 0.581 | 1.05 | 0.29
46 | GCGACCGGGGCAAAGCAGGTTACCATAAGGTTGG | 1.47 | 1.97 | 1.54 | -0.485 | 0.949 | 3.71 | -0.0146 | 0.7 | -0.132
47 | TCGAGTAGGTTTCCAATGGGGCATTCAGCTTTCT | -0.0582 | -0.76 | -0.806 | 0.449 | -0.581 | -0.683 | -0.262 | -0.464 | -0.443
48 | TCTTGTAGCTCAGCAGGTTAAGAAAGCTGGCCAA | -0.305 | -0.557 | -0.799 | -0.298 | -0.011 | -0.123 | -0.926 | -0.236 | -0.952
49 | TCTATTAGTTGGTTAGGGCAACCGAAACAGCGGA | 0.686 | 0.47 | 0.667 | 0.779 | 0.412 | 0.638 | 0.431 | 0.428 | 0.587
50 | CCTACTGGGCCATCAGGTCATTGATATCAACGTT | 2.73 | 2.15 | 2.21 | 0.377 | 1.17 | 3.14 | 3.21 | 1.81 | 1.66
51 | GGTTACGGGTCAAAGGTTATAGCATGAATAGAAT | 3.44 | 6.91 | 4.71 | 1.89 | 9.23 | 4.06 | 0.33 | 5.46 | 1.64
52 | GCTCGGAGGAAAAGGTCAGAGCTTTGTCCGTAGA | 4 | 4.34 | 4.89 | -0.162 | 4.74 | 2.22 | -0.291 | 2.14 | -0.277

— the supplement of paper PMC6555819
